Laboratory results reported in ChEMBL document CHEMBL1157539, “Thousands of chemical starting points for antimalarial lead identification” (Nature, 2010).

Columns and labels:
Assay type in all cases: functional
Plasmodium falciparum [1] = assay: GSK_TCMDC: Inhibition of Plasmodium falciparum 3D7 in whole red blood cells, using parasite LDH activity as an index of growth. Test compounds present at 2uM
Plasmodium falciparum [2] = assay: GSK_TCMDC: Inhibition of Plasmodium falciparum Dd2 in whole red blood cells, using parasite LDH activity as an index of growth. Test compounds present at 2uM
HepG2 = assay: GSK_TCMDC: Percent inhibition of human HepG2 cell line. Test compounds present at 10uM.

Compound	Inhibition (Plasmodium falciparum [1]) [%]	Inhibition (Plasmodium falciparum [2]) [%]	Inhibition (HepG2) [%]
N=C(N)Nc1nc(-c2cccc(NC(=O)CCCCCCCON3C(N)=NC(N)=NC34CCCCC4)c2)cs1	96	89	1
COc1ccc(CCNCCCCCCNCCc2ccc(OC)c(OC)c2Cl)c(Cl)c1OC.Cl	96	0	19
COc1ccc(Cl)cc1N1CCN(CCCNC(=O)c2ccc(-c3nc4cc(Cl)c(F)cc4[nH]3)s2)CC1	100	98	12
CCN1CCC(N(Cc2ccc(-c3ccc(Cl)cc3)cc2)C(=O)Cn2c(CCc3cccc(F)c3F)cc(=O)c3ccccc32)CC1.O=C(O)C(O)C(O)C(=O)O	99	95	100
CCC(C)CN1CCN(c2cc(NC(=O)c3cccs3)ccn2)C(C)C1.O=C(O)C(F)(F)F (stereo unspecified)	88	72	5
CC(C)COc1ccc(Cl)cc1Cc1ccc(-c2nc3cc(F)c(F)cc3[nH]2)o1	95	96	27
CC(C)C[C@H](NC(=O)c1ccc(OCCN2CCOCC2)cc1)C(=O)N[C@H](/C=N/N1CCNC1=O)CCc1ccccc1	89	94	1
NCCCNc1nc(Nc2cccc(C(N)=O)c2)c2c(=O)[nH]ccc2n1.O=C(O)C(F)(F)F	99	49	9
Cc1noc(C)c1-c1cccc(CNCc2ccc(-c3cccc(-c4nc5ccccc5[nH]4)c3)cc2)c1.O=C(O)C(F)(F)F	100	57	50
Cc1ccc(NC(=O)c2ccc(CN3CCCN(CC4CCCCC4)CC3)cc2)cc1C.O=C(O)C(F)(F)F	86	32	38
CCSc1ccc(C)cc1CON1C(N)=NC(N)=NC1(C)C.Cl	94	96	66
COc1ccc(CCN(C)CCOc2ccc(NC(=O)COc3ccc4sc5ccccc5c(=O)c4c3)cc2)cc1OC	100	91	99
COc1ccccc1N1CCN(CCCCNC(=O)c2ccc(NC(=O)c3cc(Cl)cc(Cl)c3)cc2)CC1	100	75	9
CCCCCC(C)N/C(=N/c1ccccc1Br)Nc1ccc([N+](=O)[O-])cc1O (stereo unspecified)	99	98	0
Cc1ccc(CNC(=O)[C@H](CC(C)C)Nc2cc(C)nc(NCc3ccccc3C)n2)cc1.O=C(O)C(F)(F)F	87	35	3
CO/C(=C\C=C\c1cc2cc(Cl)c(Cl)cc2[nH]1)C(=O)NCCCN1CCN(c2ccncc2)CC1	98	96	12
CN(CCO)Cc1ccc(-c2ccc(NS(=O)(=O)c3cccc4cccnc34)cc2)cc1.O=C(O)C(F)(F)F	99	84	28
